In PubChem BioAssay AID1159580 (chemical genetic matrix, 2015):
The whole screen tested about 5,500 compounds, of which about 2,000 (36%) were called active. About 18% were inconclusive and are not listed. Rule as the data show it: active = normalized growth mostly below about 0.91 (no sharp cut-off); inconclusive = no clear call, values can overlap the other calls; inactive = mostly above about 0.92. Some of the results follow.

Experiment: chemical genetic growth profiling, strain panel (AID 1159580);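 also: tested at 20 µM; growth read once vehicle control cultures reached saturation at 30 °C; 1 = growth at the plate median or of vehicle wells; lower values mean less growth of the strain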
Details: S. cerevisiae deletion strains, growth OD
[1] = locus YAR019C, strain CDC15, hits give low values
[2] = locus YBL105C, strain PKC1, hits give low values
[3] = locus YBR135W, strain CKS1, hits give low values
[4] = locus YBR136W, strain MEC1, hits give low values
[5] = locus YBR160W, strain CDC28, hits give low values
[6] = locus YDL017W, strain CDC7, hits give low values
[7] = locus YDL028C, strain MPS1, hits give low values
[8] = locus YDL101C, strain DUN1, hits give low values
[9] = locus YDL108W, strain KIN28, hits give low values
[10] = locus YDL132W, strain cdc53, hits give low values
[11] = locus YDL214C, strain PRR2, hits give low values
[12] = locus YDR052C, strain DBF4, hits give low values
[13] = locus YDR054C, strain cdc34, hits give low values
[14] = locus YDR226W, strain ADK1, hits give low values
[15] = locus YDR477W, strain SNF1, hits give low values
[16] = locus YER123W, strain YCK3, hits give low values
[17] = locus YER133W, strain GLC7, hits give low values
[18] = locus YFL009W, strain cdc4, hits give low values
[19] = locus YFL029C, strain CAK1, hits give low values
[20] = locus YFR003C, strain YPI1, hits give low values
[21] = locus YFR019W, strain FAB1, hits give low values
[22] = locus YFR028C, strain CDC14, hits give low values
[23] = locus YGR040W, strain KSS1, hits give low values
[24] = locus YGR052W, strain FMP48, hits give low values
[25] = locus YGR092W, strain DBF2, hits give low values
[26] = locus YHR030C, strain SLT2, hits give low values
[27] = locus YHR079C, strain IRE1, hits give low values
[28] = locus YHR082C, strain KSP1, hits give low values
[29] = locus YHR205W, strain SCH9, hits give low values
[30] = locus YIL147C, strain SLN1, hits give low values
[31] = locus YJL095W, strain BCK1, hits give low values
[32] = locus YJL128C, strain PBS2, hits give low values
[33] = locus YJL157C, strain FAR1, hits give low values
[34] = locus YJR016C, strain ILV3, hits give low values
[35] = locus YJR066W, strain TOR1 (second series), hits give low values
[36] = locus YJR066W, strain TOR1, hits give low values
[37] = locus YKL048C, strain ELM1, hits give low values
[38] = locus YKL067W, strain YNK1, hits give low values
[39] = locus YKL101W, strain HSL1, hits give low values
[40] = locus YKL193C, strain SDS22, hits give low values
[41] = locus YKL203C, strain TOR2, hits give low values
[42] = locus YLR113W, strain HOG1, hits give low values
[43] = locus YLR133W, strain CKI1, hits give low values
[44] = locus YLR403W, strain SFP1, hits give low values
[45] = locus YML070W, strain DAK1, hits give low values
[46] = locus YMR001C, strain CDC5, hits give low values
[47] = locus YMR205C, strain PFK2 (second series), hits give low values
[48] = locus YMR277W, strain FCP1, hits give low values
[49] = locus YNL006W, strain LST8, hits give low values
[50] = locus YNL020C, strain ARK1, hits give low values
[51] = locus YNL161W, strain CBK1, hits give low values
[52] = locus YNL183C, strain NPR1, hits give low values
[53] = locus YNL207W, strain RIO2, hits give low values
[54] = locus YNL222W, strain SSU72, hits give low values
[55] = locus YNL307C, strain MCK1 (second series), hits give low values
[56] = locus YOL078W, strain AVO1, hits give low values
[57] = locus YOL136C, strain PFK27, hits give low values
[58] = locus YOR061W, strain CKA2, hits give low values
[59] = locus YOR119C, strain RIO1, hits give low values
[60] = locus YOR231W, strain MKK1, hits give low values
[61] = locus YOR329C, strain SCD5, hits give low values
[62] = locus YPL031C, strain PHO85, hits give low values
[63] = locus YPL153C, strain RAD53, hits give low values
[64] = locus YPL204W, strain HRR25, hits give low values
[65] = locus YPL209C, strain IPL1, hits give low values
[66] = locus YPL256C, strain CLN2, hits give low values
[67] = locus YPR025C, strain CCL1, hits give low values
[68] = locus YPR106W, strain ISR1, hits give low values
[69] = locus YPR111W, strain DBF20, hits give low values
[70] = strain NNK1, hits give low values
[71] = strain TSCII, hits give low values

Measured: normalized growth

O=S(=O)(Nc1cc(C(F)(F)F)cc(C(F)(F)F)c1)c1ccc(Cl)s1
active: [12] 0.891 | [21] 0.772 | [25] 0.369 | [26] 0.246 | [27] 0.51 | [28] 0.48 | [37] 0.701 | [39] 0.685 | [42] 0.55 | [57] 0.67 | [60] 0.558 | [63] 0.617 | [64] 0.628 | [66] 0.475
inactive: [1] 0.927 | [2] 0.921 | [3] 0.93 | [4] 0.922 | [5] 0.923 | [6] 0.925 | [7] 0.928 | [8] 0.942 | [9] 0.939 | [10] 0.925 | [11] 0.818 | [13] 0.926 | [14] 0.914 | [15] 0.808 | [16] 0.622 | [17] 0.83 | [18] 0.92 | [19] 0.928 | [20] 0.927 | [22] 0.927 | [23] 0.835 | [24] 0.619 | [29] 0.808 | [30] 0.927 | [31] 0.605 | [32] 0.906 | [33] 0.802 | [34] 0.921 | [35] 0.856 | [36] 0.668 | [38] 0.841 | [40] 0.933 | [41] 0.786 | [43] 0.772 | [44] 0.837 | [45] 0.718 | [46] 0.93 | [47] 0.852 | [48] 0.931 | [49] 0.941 | [50] 0.726 | [51] 0.927 | [52] 0.568 | [53] 0.914 | [54] 0.934 | [55] 0.645 | [56] 0.923 | [58] 0.836 | [59] 0.838 | [61] 0.927 | [62] 0.706 | [65] 0.927 | [67] 0.929 | [68] 0.934 | [69] 0.923 | [70] 0.919 | [71] 0.917

COC(=O)c1sccc1S(=O)(=O)Nc1cc(C(F)(F)F)cc(C(F)(F)F)c1
inactive: [1] 0.973 | [2] 0.967 | [3] 0.974 | [4] 0.974 | [5] 0.962 | [6] 0.973 | [7] 0.979 | [8] 0.957 | [9] 0.97 | [10] 0.967 | [11] 0.962 | [12] 0.969 | [13] 0.98 | [14] 0.971 | [15] 0.985 | [16] 0.936 | [17] 0.981 | [18] 0.965 | [19] 0.965 | [20] 0.974 | [21] 0.955 | [22] 0.962 | [23] 0.971 | [24] 1.03 | [25] 0.977 | [26] 1.07 | [27] 1.02 | [28] 1.06 | [29] 0.947 | [30] 0.978 | [31] 1.01 | [32] 0.9 | [33] 0.963 | [34] 0.97 | [35] 0.942 | [36] 1.07 | [37] 0.95 | [38] 0.956 | [39] 0.958 | [40] 0.969 | [41] 1.04 | [42] 0.902 | [43] 0.962 | [44] 0.966 | [45] 0.935 | [46] 0.972 | [47] 0.946 | [48] 0.971 | [49] 0.985 | [50] 0.956 | [51] 0.967 | [52] 0.997 | [53] 0.97 | [54] 0.961 | [55] 0.943 | [56] 0.971 | [57] 0.938 | [58] 0.955 | [59] 1.05 | [60] 0.934 | [61] 0.972 | [62] 0.987 | [63] 0.973 | [64] 0.97 | [65] 0.965 | [66] 0.967 | [67] 0.969 | [68] 0.955 | [69] 0.938 | [70] 0.974 | [71] 0.972
